High-throughput results from PubChem.
JMJD2A Tudor inh: blocks the human JMJD2A Tudor domain; O75164; AlphaScreen JMJD2A-Tudor / H3K4me3 peptide binding; Potency, µM (highest dose often 114 µM), hits mostly inhibitors; 390,000 tested, 4.4% active; AID 504339; further: nearly all actives have a fitted effect of over 50% in size
Target sequence (O75164 whole entry, looked up, the tested form may be a part): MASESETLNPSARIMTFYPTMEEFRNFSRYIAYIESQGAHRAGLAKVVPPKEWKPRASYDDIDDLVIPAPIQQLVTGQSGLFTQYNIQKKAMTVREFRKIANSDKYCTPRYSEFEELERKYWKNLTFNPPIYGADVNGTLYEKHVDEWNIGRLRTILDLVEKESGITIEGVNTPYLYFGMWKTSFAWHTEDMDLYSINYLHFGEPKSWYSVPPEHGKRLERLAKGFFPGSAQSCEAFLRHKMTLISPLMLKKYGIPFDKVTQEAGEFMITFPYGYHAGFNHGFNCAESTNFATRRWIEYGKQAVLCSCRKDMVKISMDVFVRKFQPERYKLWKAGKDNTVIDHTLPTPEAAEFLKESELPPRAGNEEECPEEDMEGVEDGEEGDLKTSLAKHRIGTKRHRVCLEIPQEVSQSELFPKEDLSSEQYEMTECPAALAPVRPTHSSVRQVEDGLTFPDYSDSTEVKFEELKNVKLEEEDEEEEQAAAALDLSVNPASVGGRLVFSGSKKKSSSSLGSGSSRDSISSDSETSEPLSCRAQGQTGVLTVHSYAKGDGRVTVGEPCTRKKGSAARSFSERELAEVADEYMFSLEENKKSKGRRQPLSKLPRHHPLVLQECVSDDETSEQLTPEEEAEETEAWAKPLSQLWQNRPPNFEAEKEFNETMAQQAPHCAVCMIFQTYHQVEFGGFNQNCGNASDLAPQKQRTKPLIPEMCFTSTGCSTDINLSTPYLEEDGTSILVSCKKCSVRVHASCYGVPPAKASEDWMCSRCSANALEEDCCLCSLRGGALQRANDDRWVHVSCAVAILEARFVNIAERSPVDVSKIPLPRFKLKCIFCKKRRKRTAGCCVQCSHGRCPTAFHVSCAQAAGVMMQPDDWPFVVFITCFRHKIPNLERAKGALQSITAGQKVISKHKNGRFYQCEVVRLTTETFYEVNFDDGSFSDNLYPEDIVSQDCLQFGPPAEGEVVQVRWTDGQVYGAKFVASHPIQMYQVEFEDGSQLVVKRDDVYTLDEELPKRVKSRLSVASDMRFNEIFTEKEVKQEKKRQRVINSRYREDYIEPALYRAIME
G9a block: blocks human histone lysine methyltransferase G9a | Q96KQ7 | G9a H3K9 monomethylation, AlphaScreen, 2 h | Potency, µM (doses to about 102 µM), most hits filed as inhibitors | 350,000 tested, 8.8% active | AID 504332; further: nearly all actives have a fitted effect of over 75% in size
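Readings reflect AlphaScreen signal from monomethyl-H3K9 antibody detection. HMT at 20 nM; substrate b-H3K9 500 nM; cofactor SAM 20 uM; 2 h RT reaction; compounds tested as titrations in qHTS with 15 min preincubation.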
HP1b chromo inh: HP1-beta chromodomain-methylated histone interaction inhibition | P83916 | AlphaScreen HP1-beta / biotin-H3K9me3 peptide binding | Potency, µM (titrated, usually from 114 µM), actives largely listed as inhibitors | 390,000 tested, 0.56% active; further: nearly all actives have a fitted effect of over 70% in size
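HP1-beta protein (50 nM final) preincubated 30 min at room temperature with biotinylated H3(1-18)K9me3 peptide (50 nM) in PBS pH 7.4, 0.01% Tween-20, then compound added for 30 min. AlphaScreen streptavidin donor/nickel chelate acceptor beads (10 ug/mL final), 30 min dark, luminescence read.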
BAZ2B inh: inhibitors of human BAZ2B bromodomain; AID 504333; Potency, µM (top dose mostly 114 µM), hits mostly inhibitors; AlphaScreen BAZ2B-H3K14Ac peptide displacement; Q9UIF8; 360,000 tested, 4.4% active; further: nearly all actives have a fitted effect of over 60% in size
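AlphaScreen luminescence quantifies BAZ2B engagement of H3K14Ac peptide; the protein and biotinylated peptide are both at 50 nM final, buffer PBS pH 7.4 with 0.01% Tween-20, all steps at room temperature.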
Sfp inh: blocks B. subtilis Sfp PPTase activity. Q9F4F7. Biochemical Sfp PPTase activity, qHTS. Potency, µM, hits mostly inhibitors. 310,000 tested, 3.5% active. AID 1490;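 further: the enzyme is Sfp with the accession as filed and its product quenches rhodamine fluorescence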
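Buffer: 50 mM Hepes-Na pH 7.6, 10 mM MgCl2, 0.01% Nonidet P-40, 0.01% BSA. Enzyme 15 nM, pre-exposed to compound 15 min; substrates then added and fluorescence change tracked over 30 min.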
Each line names hits and unclear results; the compound was inactive in the other large screens; ! = not active in a repeat. An excerpt weighted towards active compounds, which were near 12% of everything screened. The call rests on the fitted dose curve; in most records, active means well fitted curve in the direction sought with a large enough effect; inconclusive means small, poorly fitted or top-dose-only effect, or another doubt; inactive means no such curve, though single readings can be large; an effect the other way counts as inactive or inconclusive.

CCN1C(=O)C(Cc2nc3ccccc3c(=O)n2-c2ccc(OC)cc2)c2cc(C)ccc21 (configuration not stated)	JMJD2A Tudor inh inconclusive, G9a block inconclusive, BAZ2B inh inconclusive (no result: Sfp inh)
CCCN1CCN(C(c2cc3cc4c(cc3[nH]c2=O)OCO4)c2nnnn2C(C)(C)C)CC1 (configuration not stated)	none
CC1CCN(CCCOc2ccc(Cl)cc2Br)CC1	JMJD2A Tudor inh 20µM, G9a block 20µM, HP1b chromo inh inconclusive, BAZ2B inh inconclusive
COc1cccc(-c2nccc(N(C)Cc3ccco3)n2)c1	Sfp inh inconclusive (no result: JMJD2A Tudor inh, HP1b chromo inh, BAZ2B inh)
OC(C#CCN1CCOCC1)(c1ccccc1)C1CC1 (configuration not stated)	G9a block 45µM, BAZ2B inh inconclusive
C=CCn1c(C)cc(C(=O)CN2C(=O)NC3(CCCc4ccccc43)C2=O)c1C (configuration not stated)	JMJD2A Tudor inh inconclusive, G9a block 44.7µM, HP1b chromo inh inconclusive, BAZ2B inh inconclusive
O=C(NN=C1C2CC3CC1CC(Cl)(C3)C2)c1cccs1	none
CC(C)c1ccc(C2CC(=O)c3cnc(N4CCc5ccccc5C4)nc3C2)cc1 (configuration not stated)	JMJD2A Tudor inh inconclusive
CC(=O)N1CCN(C(=O)C2(NC(=O)Nc3cccc(F)c3)CCCCC2)CC1	none
CC(C)n1c(=S)[nH]c2scc(-c3cccs3)c2c1=O	JMJD2A Tudor inh inconclusive, G9a block 28.2µM, BAZ2B inh 50.1µM, Sfp inh 39.8µM
CCCOc1cccc(C2C(C(=O)c3ccc(C)o3)=C(O)C(=O)N2CCN2CCOCC2)c1 (configuration not stated)	G9a block 44.7µM
NS(=O)(=O)c1cccc(NC(=O)c2cc(-c3cccs3)nc3ccccc23)c1	G9a block 45µM
O=[N+]([O-])c1ccc(/C=N/n2c(CO)nc3ccccc32)s1	none
c1ccc(-c2csc(-c3cccnc3)n2)cc1	none
Cc1cc(C)n2nc(CC(=O)NCc3ccc(F)cc3)nc2n1	JMJD2A Tudor inh 70.8µM, G9a block inconclusive
O=S(=O)(NCCc1ccccc1)c1cccc2cccnc12	G9a block 50µM
COc1cccc(C2c3c(ncn(CCCN4CCOCC4)c3=N)Oc3ccc4ccccc4c32)c1 (configuration not stated)	JMJD2A Tudor inh 28µM (no result: G9a block, HP1b chromo inh, BAZ2B inh, Sfp inh)
CC(=O)Oc1ccc(/C=N/NS(=O)(=O)c2ccc(C)cc2)c(OC(C)=O)c1	G9a block 40µM
Cc1sc2ccccc2c1CNC[C@H]1O[C@@H](n2cnc3c(N)ncnc32)[C@H](O)[C@@H]1O	none (no result: G9a block, BAZ2B inh, Sfp inh)
O=C(O)/C=C/C(=O)Nc1ccc(SC(F)(F)C(F)(F)C(F)(F)F)cc1	none
CCN(CCNC(=O)C1CCCN(Cc2nc(-c3ccc(OC)cc3)oc2C)C1)c1ccccc1 (configuration not stated)	JMJD2A Tudor inh 32µM, BAZ2B inh 11µM, Sfp inh inconclusive
Cc1cccc(CNc2cc(-c3ccoc3)ncn2)c1	Sfp inh 14.1µM (no result: JMJD2A Tudor inh, G9a block, HP1b chromo inh, BAZ2B inh)
COc1ccc(S(=O)(=O)NCCS(=O)(=O)N2CCN(c3ccccc3)CC2)cc1	none (no result: Sfp inh)
COc1ccc(S(=O)(=O)N2CCCC2C(=O)NCc2cccs2)cc1 (configuration not stated)	none
Cc1cc(OCC(O)CN2CCN(C)CC2)ccc1C(C)C (configuration not stated)	G9a block 89µM
CCNc1nc(NCC)nc(N/N=C/c2ccc(N(C)C)cc2)n1	JMJD2A Tudor inh inconclusive, G9a block 50µM, BAZ2B inh 45µM
CC(NC(=O)COc1ccc(/C=N/NS(=O)(=O)c2ccccc2)cc1)c1ccccc1 (configuration not stated)	G9a block 50.1µM
CC(C)c1ccc(NNC(=O)C2CCC2)cc1	JMJD2A Tudor inh inconclusive, G9a block 7.08µM
O=C(CN1CCCCC1)Nc1ccc(N2CCCCCC2)cc1	JMJD2A Tudor inh 50µM, G9a block 18µM, HP1b chromo inh inconclusive, BAZ2B inh 14µM
O=C(O)CC1=C(Nc2ccccc2)C(=O)N(c2ccccc2)C1c1ccc(F)cc1 (configuration not stated)	G9a block 32µM
O=C(COc1ccc(Cl)cc1Cl)NC(=S)N1CCCc2ccccc21	JMJD2A Tudor inh 39.8µM, G9a block 10µM, HP1b chromo inh inconclusive, BAZ2B inh 79.4µM, Sfp inh 56.2µM
Cc1noc(C)c1CN1C(=O)NC2(CCCCCCC2)C1=O	none
COC(=O)c1c(NC(=O)c2ccc([N+](=O)[O-])o2)sc2c1CCN(C(C)C)C2	JMJD2A Tudor inh inconclusive, G9a block inconclusive
CC(C)(C)NC(=O)Cn1ccc(=N)c2ccccc21	none (no result: BAZ2B inh)
COc1ccc(-n2c(SCC(=O)N3CCOCC3)nnc2C(C)N2CCCCC2)cc1 (configuration not stated)	none
Cc1cc(C)cc(N=C(NO)c2cccc([N+](=O)[O-])c2)c1	none (no result: G9a block)
CC[C@H](C)C(C(=O)N1CCN(C(=O)OC(C)(C)C)CC1)n1cc(C(CO)NC(=O)OC(C)(C)C)nn1 (some centres not stated)	none
S=c1[nH]nc(COc2ccc(Cl)cc2)n1Cc1ccco1	JMJD2A Tudor inh inconclusive, G9a block 3.5µM, HP1b chromo inh inconclusive, BAZ2B inh inconclusive
Cc1ccc(OCC(=O)N/N=C/C=C/c2ccco2)cc1C	G9a block 40µM, BAZ2B inh inconclusive, Sfp inh 45µM
O=[N+]([O-])c1ccc(-n2nnnc2CN2CCOCC2)cc1	none
COc1cc(-c2nc3ccccn3c2N)ccc1O	G9a block 50.1µM
CC(C)(C)c1ccc(-c2n[nH]c(=S)n2-c2ccccc2)cc1	G9a block 2.82µM
O=[N+]([O-])c1ccc(Nc2c3ccccc3nc3ccccc23)cc1	JMJD2A Tudor inh inconclusive, G9a block 13µM, BAZ2B inh inconclusive
Cc1cccc(-n2c(C)cc(/C=C3\C(=N)N4N=C(CC(C)C)SC4=NC3=O)c2C)c1	none
CCOC(=O)c1c(C)[nH]c(C)c1C(=O)COC(=O)/C=C/c1ccccc1[N+](=O)[O-]	JMJD2A Tudor inh 89.1µM, HP1b chromo inh inconclusive (no result: G9a block, BAZ2B inh, Sfp inh)
COc1c(/C=N/Nc2ccc([N+](=O)[O-])cc2[N+](=O)[O-])c(C)nn1-c1ccccc1	none
CCN(Cc1ccc(OC)c(F)c1)C(=O)c1oc2ccccc2c1COC	none
COc1ccccc1-c1nn2c(=O)cc(C)nc2s1	none
O=C(O)c1ccc(Nc2nc(-c3cccnc3)cs2)cc1	G9a block inconclusive, Sfp inh 89.1µM
CCOc1ccc(NC(=O)COC(=O)CCCc2c[nH]c3ccccc23)cc1	JMJD2A Tudor inh inconclusive, G9a block inconclusive
COc1ccc(NC(=O)COc2ccc3c(c2)CCC3)cc1S(N)(=O)=O	none (no result: G9a block, BAZ2B inh, Sfp inh)
Cc1nnc(SCC(=O)Nc2ccccc2)n(N)c1=O	none
CCOC(=O)N1CCc2[nH]c3ccc(C)cc3c2C1	JMJD2A Tudor inh inconclusive, G9a block 10µM, BAZ2B inh inconclusive
